This passage reports fluorescence (KMESF) results from PubChem BioAssay AID1776 (NMMLSC, 2009).

In all, about 190,000 compounds went through this assay and about 490 (0.26%) were called active. This is one part of a sample in which actives are shown more often than they occur. Rule as the data show it: active = fluorescence above about 89; inactive = the rest.

The assay is described as follows: green autofluorescence of compounds with GSH beads – biophysical, 488/530 nm, flow cytometry, artefact control, profiling panel (AID 1776).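 Also: glutathione beads carrying GST-tagged Bcl family fusion proteins plus one bare bead set; values are compound well signal with DMSO vehicle wells as background.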 Particulars: compound fluorescence 488/530 nm, at 10 µM, stronger effect = higher value. On the technique in general: Flow cytometry measures light scatter and fluorescence of single cells or particles in a stream.
For the compound `COc1ccccc1N(C(=O)Cn1nnc2ccccc21)C(C(=O)NCc1ccco1)c1ccc(C)o1` (stereo not given), the fluorescence (KMESF) was 248 (active).

As to `Cc1ccnc2nc(C(=O)Nc3nnc(-c4ccccc4)o3)nn12`, the fluorescence (KMESF) is 14 (inactive).

Regarding `CCCOCC(O)CC(CC)C(=O)NNC(=S)Nc1ccccc1` (stereo not given), the fluorescence (KMESF) is 13 (inactive).

Regarding `O=C(CSc1ccc([N+](=O)[O-])cn1)Nc1ccc(N2CCOCC2)cc1`, the fluorescence (KMESF) was 16 (inactive).

Take `CCCCN1C(=O)/C(=C(/C#N)C(N)=O)c2ccccc21`: the fluorescence (KMESF) was 16 (inactive).

In the case of `O=C(COC(=O)CCCSc1nc2ccccc2[nH]1)Nc1ccc(Oc2ccccc2)cc1`, the fluorescence (KMESF) is 11 (inactive).

With `CC(C)(C)NC(=O)CN1CCC(NC(=O)C23CC4CC(CC(C4)C2)C3)CC1`, the fluorescence (KMESF) is 20 (inactive).

`CN1CCC(OC(=O)COc2ccc(Cl)cc2Cl)CC1`: the fluorescence (KMESF) was 13 (inactive).

For the compound `S=C(Nc1cccc(Br)c1)N1CCn2cccc2C1c1cccnc1` (stereo not given), the fluorescence (KMESF) was 15 (inactive).

For `COc1ccccc1OCCC(=O)OCC(=O)NCc1ccccc1`, the fluorescence (KMESF) was 16 (inactive).

As for `COc1cc(-c2cc(C(=O)OCC(=O)Nc3ccc4c(c3)OCO4)c3ccccc3n2)cc(OC)c1OC`, the fluorescence (KMESF) was 4 (inactive).

Turning to `CCc1nnc(NC(=O)c2cccs2)s1`, the fluorescence (KMESF) was 15 (inactive).

Regarding `CCCC(CCC(=O)OC)(C(=O)OCC)c1csc(N)n1` (stereo not given), the fluorescence (KMESF) is 262 (active).

With `OC(COc1cccc2ccccc12)CN1CCN(c2ccccn2)CC1` (stereo not given), the fluorescence (KMESF) was 265 (active).

Turning to `Cc1ccc(C)c(-n2ccnc2SCC(N)=O)c1`, the fluorescence (KMESF) is 20 (inactive).

Turning to `CCC(C)c1ccc(NC(=S)NCc2ccccn2)cc1` (stereo not given), the fluorescence (KMESF) is 13 (inactive).

As for `Cc1c(Cl)cccc1NC(=O)CC1SC(=NCC2CCCO2)NC1=O` (stereo not given), the fluorescence (KMESF) was 20 (inactive).

As to `CCOC(=O)CNc1nc(Cl)nc(Nc2ccccc2)n1`, the fluorescence (KMESF) was 10 (inactive).

`CCOc1ccc(NC(=O)NNC(=O)c2ccc(Cl)cc2Cl)cc1`: the fluorescence (KMESF) was 21 (inactive).

Regarding `COc1cc(CN2CCN(Cc3ccc(C)cc3)CC2)c([N+](=O)[O-])cc1OC`, the fluorescence (KMESF) was 14 (inactive).

For the compound `COCC(C)NC(=O)CSc1nc2nn(-c3ccccc3)c(=O)c-2c2n1CCCCC2` (stereo not given), the fluorescence (KMESF) is 25 (inactive).

In the case of `NC(=O)c1ccc(N2CCOCC2)nc1`, the fluorescence (KMESF) is 10 (inactive).

With `CCOC(=O)Cc1csc(NC(NC(=O)OCC)(C(F)(F)F)C(F)(F)F)n1`, the fluorescence (KMESF) is 269 (active).

In the case of `CCCCC(NS(=O)(=O)c1ccc(C)cc1)C(=O)Oc1ccc2c3c(c(=O)oc2c1)CCC3` (stereo not given), the fluorescence (KMESF) was 11 (inactive).

For the compound `O=C(CC1Nc2ccccc2NC1=O)Nc1ccccc1NC(=O)CC1Nc2ccccc2NC1=O` (stereo not given), the fluorescence (KMESF) is 13 (inactive).

As for `Cc1ccc(NS(=O)(=O)c2ccc(C)c(NC(=O)COc3ccc4ccccc4c3)c2)c(C)c1`, the fluorescence (KMESF) was 15 (inactive).

As for `O=C(NCCCN1CCOCC1)c1ccc(N2CCCC2)c([N+](=O)[O-])c1`, the fluorescence (KMESF) was 15 (inactive).

As for `CCN1C(=O)/C(=c2\s/c(=C3\Sc4ccccc4N3C)c(=O)n2C)N(C)C1=S`, the fluorescence (KMESF) is 15 (inactive).

For the compound `CCCCN1C(=S)NC[C@@H]1C(C)CC` (stereo not given in full), the fluorescence (KMESF) is 20 (inactive).

As for `Cc1ccc(Cl)cc1NC(=O)C1CCN(S(C)(=O)=O)CC1`, the fluorescence (KMESF) was 13 (inactive).

Regarding `Cc1cc(=O)[nH]c(SCc2cccc(F)c2)n1`, the fluorescence (KMESF) was 31 (inactive).

In the case of `CC(C)c1nc(CNC(=O)CC2C(=O)NCCN2Cc2ccoc2)cs1` (stereo not given), the fluorescence (KMESF) is 15 (inactive).

Regarding `COC(=O)C1=C(C)N(C)C(=S)NC1c1ccccc1` (stereo not given), the fluorescence (KMESF) is 13 (inactive).

As to `CC(C)CC(=O)NC(=S)Nc1ccc(F)cc1F`, the fluorescence (KMESF) was 10 (inactive).

For the compound `Cc1nc2ccccc2nc(=O)c1NNc1ccc([N+](=O)[O-])cc1`, the fluorescence (KMESF) was 20 (inactive).

Turning to `CCCCC(O)(CCCC)C(=O)NN(C(=O)CCl)c1ccccc1`, the fluorescence (KMESF) is 9 (inactive).

Turning to `CCN(CC)C(=O)CN(c1cccc([N+](=O)[O-])c1)S(=O)(=O)c1ccccc1`, the fluorescence (KMESF) was 52 (inactive).

`COc1cc(OC)cc(-c2nc3ccccc3c(=O)n2NC(=O)c2cccnc2Cl)c1`: the fluorescence (KMESF) is 10 (inactive).

Take `Cc1ccc(CCC(=O)Nc2ncc(Cc3cc(Cl)ccc3Cl)s2)o1`: the fluorescence (KMESF) is 7 (inactive).

For `COCCCNc1nc2c(-c3cccc(C(F)(F)F)c3)nnn2c2ccccc12`, the fluorescence (KMESF) is 16 (inactive).

For `Nc1nc(SCC(=O)NN(c2ccccc2)c2ccccc2)n[nH]1`, the fluorescence (KMESF) was 7 (inactive).

Regarding `CCOc1cc(C(=O)OCC(=O)Nc2cccc(C)c2)ccc1OCC(=O)N1CCOCC1`, the fluorescence (KMESF) is 16 (inactive).

For `Cc1cc([N+](=O)[O-])ccc1NC(=O)c1ccc(NC(=O)C(C)C)cc1`, the fluorescence (KMESF) was 17 (inactive).

`COc1ccc(CN2C(=O)CC(Cc3ccc(C)cc3)C2=O)cc1OC` (stereo not given): the fluorescence (KMESF) was 10 (inactive).

In the case of `CN(C)c1ccnc2sc(C(=O)c3ccccc3)c(N)c12`, the fluorescence (KMESF) was 7 (inactive).

For `O=C(O)Cc1ccc(-c2ccccc2)cc1`, the fluorescence (KMESF) was 21 (inactive).

With `O=C(COc1ccc([N+](=O)[O-])cc1)Nc1ccc(N2CCCC2)cc1`, the fluorescence (KMESF) is 9 (inactive).

For `OCC(CO)(CO)NCc1ccc(-c2ccccc2)cc1`, the fluorescence (KMESF) was 236 (active).

Take `CCOC(=O)C1CCN(c2ccc(C(=O)O)cc2[N+](=O)[O-])CC1`: the fluorescence (KMESF) was 14 (inactive).

Consider `CCOc1ccc(S(=O)(=O)N(CC(=O)O)c2ccccc2)cc1`, for which the fluorescence (KMESF) was 264 (active).

For the compound `CCOC(=O)Cc1csc(NC(=O)Nc2ccccc2)n1`, the fluorescence (KMESF) is 13 (inactive).

`CCOC(=O)Cc1csc(NC(=O)C(C)(C)C)n1`: the fluorescence (KMESF) was 28 (inactive).

In the case of `CN1CCN(C(=O)N2c3ccccc3CCc3ccccc32)CC1`, the fluorescence (KMESF) was 13 (inactive).

Turning to `COCCSc1nnc(NC(=O)c2cc(OC)c(OC)cc2[N+](=O)[O-])s1`, the fluorescence (KMESF) was 21 (inactive).

`CNC(=O)CSc1nnnn1-c1ccc(C)cc1C`: the fluorescence (KMESF) was 23 (inactive).

In the case of `COc1cccc(NC(=O)COC(=O)CCOc2ccccc2OC)c1`, the fluorescence (KMESF) is 10 (inactive).

On to `C#CCCCc1nc2ccccc2c(=O)n1N`, for which the fluorescence (KMESF) was 11 (inactive).

Turning to `O=C(/C=C/c1ccc(F)cc1)NC(=S)NNC(=O)c1cccnc1`, the fluorescence (KMESF) was 7 (inactive).

On to `O=C(CN1CCN(c2ccc(Cl)cc2)CC1)NCc1cccs1`, for which the fluorescence (KMESF) was 18 (inactive).

In the case of `Cc1ccc(Cl)cc1NC(=O)COC(=O)C1CCCCC1`, the fluorescence (KMESF) was 249 (active).

In the case of `CC(C)C1C2=C(CC(C)(C)CC2=O)ON1c1ccccc1` (stereo not given), the fluorescence (KMESF) is 52 (inactive).

Consider `CCOC(=O)C1=C(C)NC(=O)NC1c1ccccc1` (stereo not given), for which the fluorescence (KMESF) was 17 (inactive).

Take `O=C(Cc1ccc(-c2ccccc2)cc1)NC(c1ccccc1)c1ccccc1`: the fluorescence (KMESF) is 10 (inactive).

For `O=S(=O)(Nc1cc(S(=O)(=O)N2CCOCC2)ccc1N1CCCC1)c1cccs1`, the fluorescence (KMESF) is 19 (inactive).

Consider `CC(C)N1CCC(=NNc2ccc([N+](=O)[O-])cc2S(=O)(=O)N2CCOCC2)CC1`, for which the fluorescence (KMESF) is 18 (inactive).

As for `Cc1cc(C)nc(NNC2=CC(=O)CC(C)(C)C2)n1`, the fluorescence (KMESF) was 16 (inactive).

Consider `CCOC(=O)CSc1nccc(N(C)C)c1C#N`, for which the fluorescence (KMESF) was 281 (active).

For the compound `O=C(c1cnn(-c2ccc(Cl)cc2)c1)c1ccccc1O`, the fluorescence (KMESF) is 11 (inactive).

Turning to `Cc1ccc2c(Cl)c(C(=O)Nc3nn[nH]n3)sc2c1`, the fluorescence (KMESF) is 15 (inactive).

In the case of `COc1cccc(OC)c1C(=O)OCC(=O)/C(C#N)=C(\C)N`, the fluorescence (KMESF) is 11 (inactive).

With `COC(=O)C1=C(C)N(C)C(C)=C(C(=O)OC)C1c1cccc(Br)c1`, the fluorescence (KMESF) was 266 (active).

For `O=C(NCc1nnc(SCC(=O)N2CCCc3ccccc32)o1)c1ccccc1F`, the fluorescence (KMESF) was 13 (inactive).

For the compound `CC1=C(C)CC(C(=O)NNC(=O)c2csc3c2CCC(C(C)(C)C)C3)C(C(=O)O)C1` (stereo not given), the fluorescence (KMESF) was 10 (inactive).

Take `CCc1ccc(CN2C(=O)c3ccccc3C2C(=O)NCC2CCCO2)cc1` (stereo not given): the fluorescence (KMESF) was 14 (inactive).

In the case of `O=C1N/C(=C/c2cccs2)C(=O)N1Cc1ccc(F)cc1`, the fluorescence (KMESF) was 18 (inactive).

For the compound `Cc1scc(C(=O)NNC(=S)NCC(C)C)c1C`, the fluorescence (KMESF) is 5 (inactive).

With `Cc1ccccc1Nc1nc(N)nc(CSc2ccccc2)n1`, the fluorescence (KMESF) was 11 (inactive).

As to `Cc1ccc(CC2S/C(=C(/C#N)C(=O)N3CCOCC3)N(c3ccccc3)C2=O)cc1` (stereo not given), the fluorescence (KMESF) is 25 (inactive).

Consider `Cc1ccc2nc3n(c(=O)c2c1)CCC3`, for which the fluorescence (KMESF) was 45 (inactive).

As for `COc1cccc(OC)c1C(=O)NC(=S)NCc1ccco1`, the fluorescence (KMESF) is 10 (inactive).

For the compound `S=c1[nH]ccn1-c1ccc(Cl)cc1`, the fluorescence (KMESF) was 11 (inactive).

As to `Cc1cc(=O)[nH]c(SCc2cc(Cl)ccc2OC(F)F)n1`, the fluorescence (KMESF) was 270 (active).

With `Cc1nn(C)c(C)c1S(=O)(=O)N1CCC(CO)(Cc2ccc(Cl)cc2)CC1`, the fluorescence (KMESF) is 23 (inactive).

For the compound `O=C(CSc1nc2ccccc2[nH]1)Nc1nc(-c2ccccc2)c(-c2ccccc2)o1`, the fluorescence (KMESF) was 12 (inactive).

On to `Cc1ccc(S(=O)(=O)NCCC(c2ccccc2)c2ccccc2)cc1C(=O)O`, for which the fluorescence (KMESF) was 12 (inactive).

Take `CCN(Cc1ccccc1)S(=O)(=O)c1cc(C(=O)O)ccc1OC`: the fluorescence (KMESF) is 14 (inactive).

`CCN(c1ccccc1)S(=O)(=O)c1ccc(N)cc1`: the fluorescence (KMESF) was 14 (inactive).

As to `Cc1cc([N+](=O)[O-])ccc1NC(=O)C1CCCO1` (stereo not given), the fluorescence (KMESF) was 8 (inactive).

In the case of `CC[C@H]1OC(=O)[C@H](C)[C@@H](O[C@H]2C[C@@](C)(OC)[C@@H](O)[C@H](C)O2)[C@H](C)[C@@H](O[C@@H]2O[C@H](C)C[C@H](N(C)C)[C@H]2O)[C@](C)(O)C[C@@H](C)[C@@H]2N[C@@H](COCCOC)O[C@H]([C@H]2C)[C@]1(C)O`, the fluorescence (KMESF) was 22 (inactive).

On to `Cc1ccc(C(C(=O)NCc2ccco2)N(CC2CCCO2)C(=O)Cn2nnc3ccccc32)cc1` (stereo not given), for which the fluorescence (KMESF) was 37 (inactive).

Regarding `OCCC#Cc1ccc(CN2CCN(Cc3ccsc3)C(CCO)C2)cc1` (stereo not given), the fluorescence (KMESF) is 10 (inactive).

For the compound `Cc1cccc(Oc2c([N+](=O)[O-])c(=O)n(C)c3ccccc23)c1`, the fluorescence (KMESF) is 55 (inactive).

As for `CC(Oc1ccccc1)C(=O)NN1Cc2ccccc2C1=N` (stereo not given), the fluorescence (KMESF) was 9 (inactive).

`CCOC(=O)CC(=O)CSc1nc(-c2ccccc2)cc(-c2ccc(Cl)cc2)c1C#N`: the fluorescence (KMESF) is 8 (inactive).

In the case of `Brc1ccc(CSc2ccc(-c3ccco3)nn2)cc1`, the fluorescence (KMESF) was 11 (inactive).

`O=C(Nc1ccccc1F)c1ccccc1-c1ccccc1`: the fluorescence (KMESF) is 15 (inactive).

Take `CCCCN(C(=O)/C=C/c1ccco1)c1c(N)n(CC(C)C)c(=O)[nH]c1=O`: the fluorescence (KMESF) is 9 (inactive).

Take `Cc1ccc(-c2cn3cc([N+](=O)[O-])ccc3n2)cc1`: the fluorescence (KMESF) was 13 (inactive).

Consider `O=C(NCC1CCCCC1)c1cc(S(=O)(=O)N2CCCCC2)ccc1N1CCOCC1`, for which the fluorescence (KMESF) was 10 (inactive).

`O=C(COC(=O)C1CCCCC1)Nc1ccc([N+](=O)[O-])cc1`: the fluorescence (KMESF) is 25 (inactive).
